Screening data as filed in PubChem.
A selection: hits, their analogues and other compounds. The true share with any hit is near 21%.
Pf growth 96h – inhibits malaria parasite growth, 96 h. P. falciparum luciferase reporter growth, 96 h. 6.9% of 320,000 active. AID 504834. Potency, µM (top dose mostly 28.7 µM), actives largely listed as inhibitors
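Compounds incubated with erythrocytes infected by luciferase-expressing P. falciparum (2% hematocrit, 0.05% parasitemia final) for 96 hours, 37 C in 5% CO2. Growth inhibition scored as decreased luciferase luminescence.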
Cycloheximide cs – affects cycloheximide protein synthesis inhibition readout, counter-screen | cell reporter, cycloheximide protein synthesis inhibition counterscreen | max response, % | 12% of 300,000 active; in the data active = max response mostly above about 13%, no sharp cut-off; inactive = mostly below about 14%; also: read at 38.3 µM for the half of the compounds with a filed dose
Pf growth 48h – inhibits P. falciparum growth in the first generation, 48 h; P. falciparum luciferase growth in erythrocytes, 48 h; Potency, µM (highest dose often 28.7 µM), hits mostly inhibitors; 5.9% of 310,000 active; AID 504832
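Parasite viability was followed by luminescence of a genomically integrated firefly luciferase. Cultures held 0.1% parasitemia at 2% hematocrit (final), incubated under 5% CO2 at 37 C.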
Shiga toxin inh – blocks Shiga toxin action in Vero cells | 9.2% of 290,000 active | AID 2315 | inhibition, % at 38.7 µM | Vero cells, Shiga toxin protein synthesis inhibition reporter; in the data active = inhibition mostly above about 28%, no sharp cut-off; inactive = mostly below about 43%
A number is an active result; - = inactive; ? = inconclusive; . = no result shown. Unless noted, calls follow the shape of the dose curve; as a rule, active = well fitted inhibition curve with a large enough effect; inconclusive = small, poorly fitted or top-dose-only effect, or another doubt; inactive = no such curve, though single readings can be large or run the other way.

SMILES | Pf growth 96h | Cycloheximide cs | Pf growth 48h | Shiga toxin inh
Cc1ccc(C(=O)Nc2cccc(N3C(=O)C4CCC(C)CC4C3=O)c2)cc1 (stereo not drawn) | - | - | - | -
C(=N\N1CCN(c2ccccn2)CC1)/c1ccccn1 | - | 49 | - | 37
COc1ccccc1CN(Cc1cc2cc(C)ccc2[nH]c1=O)Cc1nnnn1CC1CCCO1 (stereo not drawn) | 10µM | - | 7.4µM | -
CNC(=S)Nc1ccc(Cc2ccncc2)cc1 | - | - | - | -
O=C(NCc1ccccc1)c1ccc2c(=O)n(CCCN3CCCC3=O)c(=S)[nH]c2c1 | ? | - | . | -
COc1ccccc1CNC(=O)N/C=C/c1ccc(Cl)cc1 | - | - | - | -
Cn1ncc(Br)c1C(=O)OCC(=O)Nc1nc(-c2ccccc2)cs1 | - | 19 | - | 31
Cc1nc2ccc(NC(=O)c3ccc(Cl)s3)cc2s1 | - | - | . | 76.6
O=C(N/N=C/c1cc(Br)c(O)c(Br)c1O)c1ccc2c(c1)OCCO2 | - | 29 | ? | 73
O=C(CC1NCCC[C@H]1O)Cn1cnc2cc(Br)c(Cl)cc2c1=O (stereo partly drawn) | ? | . | 0.601µM | .
O=C(Nc1cccc(C(=O)N2CCCCC2)c1)c1ccc(Cl)cc1 | 2.08µM | 29.3 | - | -
C[C@H](NCc1c[nH]c2ccccc12)c1ccccc1 | - | - | - | .
COc1ccc(CCn2c(=N)c(S(=O)(=O)c3ccccc3)cc3c(=O)n4ccccc4nc32)cc1 | ? | - | ? | -
CC1=CC(=O)C=C(C)C1=NOC(=O)/C=C\c1ccccc1 | - | - | - | -
CC(=O)Nc1ccc2c(c1)N(C(C)=O)c1ccccc1CC2 | ? | - | ? | -
COc1ccccc1OC(C)C(=O)N1CCN(Cc2ccc3c(c2)OCO3)CC1 (stereo not drawn) | - | - | - | -
S=C(NCc1cccs1)Nc1ccc(Br)cc1Cl | - | 44.4 | - | 81.3
C/C(=N\Nc1ccc([N+](=O)[O-])cc1[N+](=O)[O-])C(C)(C)C(C(=O)O)C(=O)O | - | - | - | -
CC1=Nc2ccccc2N=C(NC(=O)CN2CCN(c3ccccc3)CC2)C1c1ccccc1 (stereo not drawn) | ? | - | 5.86µM | -
COc1ccccc1OC(C)C(=O)Nc1ccc(S(=O)(=O)N2CCN(C)CC2)cc1 (stereo not drawn) | - | - | - | -
Cc1ccc(NC(=O)C(C)Sc2nc(-c3ccccc3)cc(=O)[nH]2)cc1 (stereo not drawn) | - | - | - | -
COc1ccccc1NC(=S)N(CCN1CCOCC1)Cc1ccccc1F | - | - | - | -
Cc1cc(Nc2ccc(C)c(F)c2)n2ncnc2n1 | - | - | 1.5µM | -
Cc1ccc(C)c(C(=O)COC(=O)CN2C(=O)C3C4C=CC(C4)C3C2=O)c1 (stereo not drawn) | - | - | - | -
COc1cccc(CNc2ccccn2)c1O | - | 34 | - | .
SMILES | Pf growth 96h | Cycloheximide cs | Pf growth 48h | Shiga toxin inh
O=C(NC(=S)NCC1CCCO1)c1ccc(Br)o1 (stereo not drawn) | - | 30 | - | -
CC(C)(C)C(=O)OCc1nc(-c2ccc(C(F)(F)F)cc2)cs1 | - | 19 | - | -
Cc1ccc(N=Nc2c(N)nn3c(C)cc(C)nc23)cc1 | - | 21 | - | -
c1ccc2c(c1)[nH]c1c(N3CCSCC3)ncnc12 | - | - | - | -
CS(=O)(=O)N(CC(=O)NCc1ccccn1)c1ccc2c(c1)OCCO2 | 4.15µM | - | - | -
CCOC(=O)c1sc(NC(=O)C(C)Sc2nc(N)cc(=O)[nH]2)nc1C (stereo not drawn) | - | - | ? | -
CCN(CC)S(=O)(=O)c1cccc(C(=O)OCC(=O)NCCN2C(=O)CSC2=O)c1 | - | . | - | .
COc1cccc(/C=N/NC(=O)C(C)n2nc(C)c([N+](=O)[O-])c2C)c1O (stereo not drawn) | ? | 34.8 | ? | -
COc1ccc(/C=C2\N=C(C)OC2=O)cc1OC(C)=O | - | - | - | -
O=C(O)c1ccc(NC(=S)NC(=O)c2ccc(-c3ccccc3)cc2)cc1 | - | 45 | - | -
COC(=O)c1cc2c(ccn2-c2ccc(F)cc2)n1Cc1ccc(OC(C)=O)cc1 | ? | 59 | ? | 122
O=C(Nc1cccc(C(F)(F)F)c1)C1CCN(S(=O)(=O)c2cccnc2)CC1 | ? | - | - | -
O=C1CN(C(=S)NC(=O)c2ccc(-c3ccccc3)cc2)CCN1 | - | 15 | - | -
CN(c1ccccc1)S(=O)(=O)c1ccc(C(=O)Nc2nnc(-c3ccco3)o2)cc1 | 7.38µM | - | ? | -
CCN(CC)c1ccc(NC(=O)Nc2ccc(C(C)=O)cc2)cc1 | - | - | ? | -
CCOC(=O)C1CC2CC(C1)CN(C(=O)C1CCCCC1)C2 (stereo not drawn) | ? | - | - | -
O=C(Nc1cnn(Cc2ccc(F)cc2)c1)c1noc2c1CCCC2 | ? | 45 | - | 152
O=C(Cc1ccccc1)N/N=C/C=C/c1cccc([N+](=O)[O-])c1 | - | - | - | -
NC(=O)COc1ccc(/C=N\NC(=O)CC(=O)NCCc2ccccc2)cc1 | - | - | - | -
Cc1nc(SCC(=O)Nc2cccc(C(=O)O)c2)n[nH]1 | - | - | - | -
Cc1c(NC(=O)CN2C(=O)c3ccc([N+](=O)[O-])cc3C2=O)c(=O)n(-c2ccccc2)n1C | - | - | - | -
CN(CC1CCOCC1)C(=O)CC1C(=O)NCCN1Cc1ccc(-c2ccccc2)cc1 (stereo not drawn) | ? | - | - | -
CCCOc1ccc(N/C=C/C(=O)c2ccc(OC)c(OC)c2)cc1 | - | - | ? | -
Cc1cccc(NC(=O)c2ccc(C3SCC(=O)N3CCc3ccccc3)cc2)c1 (stereo not drawn) | - | - | ? | -
Clc1ccc(CONc2ncnc3nonc23)c(Cl)c1 | - | - | - | -
SMILES | Pf growth 96h | Cycloheximide cs | Pf growth 48h | Shiga toxin inh
CC[C@@]1(c2cccc(C)c2)C(=O)N(C(=O)OC)N1C(=O)OC | - | - | - | -
O=C1C2C(C(=O)N1/N=C/c1cc(Br)cc([N+](=O)[O-])c1O)C1C=CC2C12CC2 (stereo not drawn) | 12µM | - | ? | -
NC(=O)NOCc1c(F)cccc1Cl | - | - | - | -
Cc1cc(C)cc(NC(=S)NCc2cccs2)c1 | - | - | - | 25.9
Cc1onc(-c2ccccc2Cl)c1C(=O)N1CCN(Cc2ccc3c(c2)OCO3)CC1 | 13.1µM | - | - | -
Cc1ccc(C(=O)N2CCN(c3ccc(NC(=O)c4ccc5c(c4)OCCO5)cc3)CC2)cc1 | ? | - | ? | -
CCN1C(=O)[C@H]2[C@@H](c3ccc(C)cc3)N3C(=O)N(c4ccc(OC)cc4)C(=O)[C@@]3(CC)[C@H]2C1=O | - | . | - | .
